Test results taken from PubChem BioAssay (NCI).
About 79,000 compounds went through this panel and 15% of them were active in at least one assay; those are over-represented in the sample as a whole. The source made the active and inactive calls. No stated cut-off is given here; in the data, active means growth inhibition above about 70%; inactive means the rest.

Assay: NCI Yeast Anticancer Drug Screen. Data for the wt1 strain (AID 149);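 further: 0% = growth of vehicle-treated wt1 cultures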
Settings: S. cerevisiae wt1 strain (SPY 50644) growth inhibition, stronger effect = higher value
Protocol: Growth inhibition of yeast strains with defined genetic alterations is measured as a screen for potential anti-cancer activity. Selected strains with alterations in DNA damage repair or cell cycle control were exposed to compounds and growth inhibition was measured relative to vehicle treated controls. The strain used in this assay is wt1

Measured: growth inhibition

Nc1cc(S(N)(=O)=O)ccc1SSc1ccc(S(N)(=O)=O)cc1N
inactive: at 1.2 µM 1% | at 3.7 µM -2% | at 11.0 µM 0% | at 33.0 µM 12% | at 100.0 µM 51%

Cc1cc(O)c2c(c1O)C(=O)C13C(=C2O)C(=O)C2C(O)C1C1C(O)C3C(=O)C3=C(O)c4c(O)cc(C)c(O)c4C(=O)C321 (stereo not given)
inactive: at 1.2 µM -7% | at 3.7 µM 2% | at 11.0 µM 38%
active: at 33.0 µM 80% | at 100.0 µM 85%

CCCCCCSc1nc(COC(=O)NC)c(COC(=O)NC)n1C
inactive: at 1.2 µM -1% | at 3.7 µM -2% | at 11.0 µM -2% | at 33.0 µM 6%
active: at 100.0 µM 98%

CCc1nc(N)nc(N)c1-c1ccc(NCCCCCCN)c([N+](=O)[O-])c1
inactive: at 1.2 µM -1% | at 3.7 µM -1% | at 11.0 µM -1% | at 33.0 µM -3% | at 100.0 µM -4%

CN(C)CCN1C(=O)c2cccc3cc([N+](=O)[O-])cc(c23)C1=O
inactive: at 1.2 µM 16% | at 3.7 µM 0% | at 11.0 µM -9% | at 33.0 µM -4% | at 100.0 µM 23%

NNC(=S)Nc1cccc2ccccc12
inactive: at 1.2 µM -21% | at 3.7 µM -17% | at 11.0 µM -24% | at 33.0 µM -7% | at 100.0 µM 7%

Cc1ccc(Nc2c3c(c(C#N)c4nc5ccccc5n24)CCCC3)cc1
inactive: at 1.2 µM 7% | at 3.7 µM 26% | at 11.0 µM 23% | at 33.0 µM 40% | at 100.0 µM 59%

O=[N+]([O-])c1cc(S(=O)(=O)Nc2ccccc2)ccc1Cl
active: at 33.0 µM 86% | at 100.0 µM 99%
inactive: at 1.2 µM -20% | at 3.7 µM -20% | at 11.0 µM 0%
